PfHsp90 set2: growth inhibition of yeast expressing Plasmodium Hsp90 | S. cerevisiae expressing PfHsp90, BacTiter-Glo ATP, 48 h; yeast lacking PDR1 and PDR3 efflux regulators | inhibition, % at 9.4 µM | 0.32% of 310,000 active;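 active = every replicate shows inhibition above about 80%, whatever the replicate mean, limit read from the data; inconclusive = mean inhibition reaches the set limit but some replicate falls short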;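 also: 0% = DMSO neutral controls and 100% = 20 µM radicicol positive controls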
TIM10 inh: inhibits growth of TIM10 yeast strain; S. cerevisiae TIM10 strain growth, BacTiter-Glo luminescence, 24 h; inhibition, % at 10 µM; 1.4% of 330,000 active;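 active = inhibition of 40% or more at the single tested concentration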;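 also: wild-type TIM10 isogenic control strain grown at permissive 25 °C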
B2AR ag: agonists of human beta-2 adrenergic receptor inducing internalization; P07550; response, % (test concentration not listed); Am2.2-beta2AR cells, FAP receptor internalization, flow cytometry; 0.43% of 340,000 active;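 active = response above a set limit, near 3 SD of response in nonfluorescent compounds, cut at about 42% in these data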
Target sequence (P07550 whole entry, looked up): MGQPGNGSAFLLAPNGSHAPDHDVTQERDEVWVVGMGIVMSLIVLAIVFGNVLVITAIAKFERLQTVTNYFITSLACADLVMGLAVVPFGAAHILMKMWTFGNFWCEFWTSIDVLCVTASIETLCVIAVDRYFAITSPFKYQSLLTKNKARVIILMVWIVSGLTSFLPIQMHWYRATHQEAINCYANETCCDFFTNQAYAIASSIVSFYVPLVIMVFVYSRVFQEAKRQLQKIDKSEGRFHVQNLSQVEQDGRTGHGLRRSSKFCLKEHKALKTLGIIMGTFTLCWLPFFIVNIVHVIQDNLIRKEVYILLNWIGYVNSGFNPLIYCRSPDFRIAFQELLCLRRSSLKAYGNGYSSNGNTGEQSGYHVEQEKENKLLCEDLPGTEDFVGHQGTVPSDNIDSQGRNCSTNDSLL
tim10-1 inh: inhibits growth of tim10-1 mutant yeast; S. cerevisiae tim10-1 ts strain growth, BacTiter-Glo, 24 h; 2.2% of 330,000 active; inhibition, % at 20 µM;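 active = inhibition of at least 40%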;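 also: mutant grown at 25 °C; 0% = DMSO wells with yeast and 100% = wells holding no yeast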
tim23-1 inh: tim23-1 yeast growth inhibition; 1.3% of 330,000 active; inhibition, % at 20 µM; AID 463212; S. cerevisiae tim23-1 growth, BacTiter-Glo luminescence, 24 h;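 active = growth inhibition of the mutant yeast at or above 50%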;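 also: temperature-sensitive mutant grown at 25 °C; plate controls were DMSO-treated mutant yeast for no effect and medium wells lacking yeast for full effect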
tim10 confirm: confirmation of TIM10 yeast growth inhibitors; inhibition, % at 10 µM; shares compounds with TIM10 inh; AID 463215; S. cerevisiae tim10 strain growth, BacTiter-Glo luminescence, 24 h; 63% of 4,600 active;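 active = inhibition of yeast growth at or above a set limit in either of two replicates at 10 µM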;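 also: this counterscreen used the strain with wild-type TIM10; 0% = yeast with DMSO and 100% = medium wells lacking yeast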
tim23-1 confirm: tim23-1 yeast growth inhibition, confirmed. shares compounds with tim23-1 inh. S. cerevisiae tim23-1 growth, BacTiter-Glo luminescence, 24 h. inhibition, % at 20 µM. 83% of 4,400 active. AID 463218;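 active = inhibition above about 39% in either of two replicate wells at 20 µM, limit read from the data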;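 also: temperature-sensitive tim23-1 mutant grown at 25 °C; 0% = DMSO wells with yeast and 100% = medium wells without yeast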
B2AR ag CP1: agonists of human beta-2 adrenergic receptor | shares compounds with B2AR ag | Am2.2-beta2AR cells, FAP surface receptor, flow cytometry; active compounds read low | percent response (surface receptor), % at 10 µM | 25% of 1,100 active | AID 540358;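 active = surface receptor percent response at or below 58%, roughly 3 SD from nonfluorescent compounds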
FAP fluor counter: flagged in Am2.2 fluorescence counterscreen for beta-2AR agonists | shares compounds with B2AR ag | Am2.2 cells, FAP fluorogen flow cytometry; active compounds read low | calls only at 10 µM | 1,100 tested, under 10 active | AID 588765;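 active = percent response below a set limit in fluorescence channel 1 and below 50% in channel 8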
Numbers without * were called inactive; i = inactive; ? = inconclusive; nt = not tested or not shown; + = active, no number. Most compounds without a hit are left out; they make up all but 3.8% or so of the library.

SMILES	PfHsp90 set2	TIM10 inh	B2AR ag	tim10-1 inh	tim23-1 inh	tim10 confirm	tim23-1 confirm	others
Oc1ccc(NCc2ccccc2OCc2ccccc2)cc1	-15.6	23.3	-11.5	7.5	31.7	nt	nt	B2AR ag CP1=124.3;FAP fluor counter=i
N=c1oc2cc(O)ccc2cc1C(=O)Nc1ccc(Br)cc1	-13.8	41.1*	-10.1	33.5	55.1*	25.1	56.2*
CC(=O)Nc1sc2c(c1-c1nc3ccccc3s1)CCN(C(C)C)C2	-4.7	66.3*	-122.6	34.8	53.6*	63.2*	59.6*
COc1ccc(C(=O)NCC(=O)OCC(=O)Nc2ncc(Cl)cc2Cl)cc1[N+](=O)[O-]	nt	-1.2	-5.8	-4.1	10.3	nt	nt
Cn1nc(C(C)(C)C)cc1C(=O)NCc1ccc2c(c1)OCO2	12.0	-9.5	-0.7	17.3	12.0	nt	nt
CCN1CCN(c2cc(-c3ccccc3)nc3cc(-c4cccc(F)c4)nn23)CC1	13.5	25.1	22.3	25.5	52.6*	nt	33.0
CC1(C)NC(=O)N(CCC(=O)Nc2cc(C(F)(F)F)ccc2Cl)C1=O	nt	13.5	0.1	-8.2	1.5	nt	nt
CCC(C)Nc1ccc(NC(C)CC)cc1 (centres undefined)	+	61.0*	21.8	38.1	80.5*	68.7*	82.1*
O=Cc1cn(-c2ccccc2)nc1-c1ccccc1	-5.0	57.9*	-4.3	39.6	68.3*	63.8*	69.5*
O=C(Cc1ccccc1)NNC(=S)NC(=O)c1cccs1	nt	8.3	-0.8	24.5	-18.6	nt	nt
O=S(=O)(Nc1cccc2ncccc12)c1cccs1	-101.0	43.4*	44.2*	30.8	39.7	47.9*	nt	B2AR ag CP1=89.5;FAP fluor counter=i
CCCn1c2c(c(O)c(C(=O)Nc3nccs3)c1=O)CCCC2	-2.0	19.1	-14.3	22.9	31.2	nt	nt
Cc1cccc(/C(N)=N/OC(=O)c2ccc(Cl)cc2Cl)c1	-3.3	85.5*	5.0	1.5	65.9*	87.6*	39.8*
Cc1cc(S(=O)(=O)c2ccc([N+](=O)[O-])cn2)ccc1Br	69.4	44.4*	5.3	22.0	86.3*	60.5*	80.6*
Cc1ccc(C(=O)N2CCN(c3ccccn3)CC2)cc1[N+](=O)[O-]	5.7	7.8	-1.9	10.5	8.9	nt	nt
COc1ccc(NC(=O)CCN2CCN(c3ccccc3F)CC2)c(OC)c1	0.7	-1.9	-7.2	16.0	15.4	nt	nt
O=C(Oc1coc(CSc2ncccn2)cc1=O)c1ccccc1[N+](=O)[O-]	-2.8	59.3*	-2.9	39.0	61.7*	51.5*	49.5*
N#C/C(=C\c1ccc(OC(F)F)cc1)C(=O)N1CCCCC1	-8.3	25.1	28.0	32.8	61.7*	nt	44.4*
CCOc1c(Cl)cc(CNCC(O)c2ccccc2)cc1OC (centres undefined)	2.7	0.5	11.4	9.8	-3.4	nt	nt	B2AR ag CP1=117.5;FAP fluor counter=i
COc1cccc(/C=N/NC(=O)c2c(-c3ccccc3)noc2C)c1O	nt	23.8	2.0	25.3	32.3	nt	nt
Cc1ccc(/C=C/C(=O)c2ccc([N+](=O)[O-])o2)cc1	nt	67.9*	nt	26.5	57.3*	78.0*	-24.8
CCN(C(=O)CSc1ncccn1)c1c(N)n(Cc2ccccc2)c(=O)[nH]c1=O	nt	7.4	8.6	2.6	11.6	nt	nt
O=C(Nc1cccc(Br)c1)c1cc2ccccc2o1	-0.7	47.0*	6.9	11.4	52.5*	48.6*	62.4*
COc1ccccc1N1CCN(C(=O)c2cc(-c3ccc4c(c3)OCO4)on2)CC1	3.4	2.6	1.1	12.0	18.9	nt	nt
CC(C)(C)c1ccc(-n2nc(C#N)c(Cl)cc2=O)cc1	100.1*	47.7*	52.3*	20.5	-35.9	47.3*	nt	B2AR ag CP1=21.9*;FAP fluor counter=+
SMILES	PfHsp90 set2	TIM10 inh	B2AR ag	tim10-1 inh	tim23-1 inh	tim10 confirm	tim23-1 confirm	others
CC[C@]12c3[nH]c4ccc(OC)cc4c3CCN1C(=O)C(CC(=O)NCCc1ccccn1)C[C@@H]2C(=O)N1CCN(C(=O)c2ccco2)CC1 (some centres undefined)	-14.0	-4.2	1.7	6.7	12.5	nt	nt
COc1ccc(-c2ccc(-c3cc(=O)oc4cc(OC)c(OC)c(OC)c34)cc2)cc1	-5.6	-3.3	21.8	18.1	34.2	nt	nt
Cc1cccc(N=C2CCCC2C(=O)Nc2cccc(C)c2C)c1C (centres undefined)	-10.4	nt	1.8	nt	nt	nt	nt
Nc1nccc(SCc2ccccc2)n1	-3.1	nt	6.6	nt	nt	nt	nt
O=C(Nc1ccc(NC(=O)c2ccccc2F)cc1)c1cccs1	nt	44.8*	-0.4	-17.9	46.7	25.9	nt	B2AR ag CP1=113.1;FAP fluor counter=i
N/C(CC1CC1(Cl)Cl)=N\OC(=O)c1ccccc1 (centres undefined)	-5.9	52.0*	2.3	35.1	79.5*	66.3*	73.2*
O=C(NCC1CCCO1)c1c(O)nc2sccn2c1=O (centres undefined)	nt	-8.4	20.4	3.2	35.5	nt	nt
CCc1ccc(/C=N/n2c(COc3ccccc3)n[nH]c2=S)cc1	4.6	44.4*	-1.3	28.3	60.6*	42.0*	36.9
Cc1ccc(NC(=O)ON=C2CCCC2)cc1	-7.4	53.5*	3.3	-0.2	52.7*	68.0*	47.3*
O=C(Nc1ccc(N2CCN(C(=O)c3ccccc3)CC2)cc1)c1ccc(Br)o1	15.3	35.2	0.8	39.0	40.7	nt	nt	B2AR ag CP1=108.3;FAP fluor counter=i
O=S(=O)(NNc1ncc(C(F)(F)F)cc1Cl)c1ccccc1	13.0	19.0	-1.2	14.8	15.7	nt	nt
N#Cc1nc(-c2ccccc2F)oc1NCCc1ccccc1	-35.4	66.3*	4.3	35.9	56.6*	60.7*	77.9*
Cc1ccccc1-c1nc2c3ccccc3nc(=S)n2[nH]1	-11.1	nt	7.4	nt	nt	nt	nt	B2AR ag CP1=118.8;FAP fluor counter=i
CC(=O)N(Cc1ccccc1)C(CC(=O)NCc1ccccc1)C(=O)O (centres undefined)	3.5	nt	-0.3	nt	nt	nt	nt
C=CCNC(=O)/C(C#N)=C/c1ccc(C(=O)O)cc1	0.5	-2.1	-0.2	4.9	11.6	nt	nt
COc1ccccc1-c1cc(C(F)(F)F)nc(S(=O)(=O)CCCC(=O)NC(C)C)n1	-17.7	42.4*	98.4*	38.0	32.1	-19.8	nt	B2AR ag CP1=54.3*;FAP fluor counter=i
N/C(=N\OC(=O)c1cc(Cl)ccc1Cl)c1ccccn1	-62.7	58.5*	-8.2	36.3	65.8*	44.0*	56.7*
Cc1cc(S(=O)(=O)N2CCCC2)ccc1OCC(=O)Nc1ccc(C(N)=O)cc1	-13.7	4.0	1.5	19.7	3.5	nt	nt	B2AR ag CP1=113.2;FAP fluor counter=i
CCC(=O)Nc1ccccc1Sc1ncnc2scc(-c3ccccc3)c12	-19.5	43.1*	-7.0	32.5	56.9*	32.4*	50.2*
O=C(c1ccc([N+](=O)[O-])s1)N1CCN(c2ccc(C(F)(F)F)cn2)CC1	10.0	42.3*	83.8*	9.6	32.3	26.9	nt	B2AR ag CP1=108.9;FAP fluor counter=i
